MCF10A rereplic – induces DNA re-replication in MCF 10a normal breast cells. Potency, µM (highest dose often 46.1 µM), actives largely listed as activators. MCF 10A DNA re-replication, Hoechst nuclear intensity, 48 h. actives 2.9% (n = 350,000); also: nearly all actives have a fitted effect of over 50% in size
PINK1 expr mod – modulators of PINK1 expression | PINK1 immunofluorescence, high-content cytometry, 24 h | Potency, µM (doses to about 76.6 µM), actives largely listed as activators | actives 0.2% (n = 410,000) | AID 624263; active = well fitted activation curve with a large enough effect; inconclusive = small, poorly fitted or top-dose-only effect; cell line not stated here; also: nearly all actives have a fitted effect of over 65% in size
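Cells are seeded, rested 12 hours, then given compound at five concentrations or DMSO for 24 hours. After fixation, blocking and antibody staining, PINK1 amount and mitochondrial localization are scored; CCCP serves as control.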
12-LOX inh – blocks human arachidonate 12S-lipoxygenase. actives 1.1% (n = 580,000). P18054. Potency, µM (highest dose often 108 µM), hits mostly inhibitors. purified 12hLO, xylenol orange hydroperoxide absorbance
Target sequence (P18054 whole entry, looked up): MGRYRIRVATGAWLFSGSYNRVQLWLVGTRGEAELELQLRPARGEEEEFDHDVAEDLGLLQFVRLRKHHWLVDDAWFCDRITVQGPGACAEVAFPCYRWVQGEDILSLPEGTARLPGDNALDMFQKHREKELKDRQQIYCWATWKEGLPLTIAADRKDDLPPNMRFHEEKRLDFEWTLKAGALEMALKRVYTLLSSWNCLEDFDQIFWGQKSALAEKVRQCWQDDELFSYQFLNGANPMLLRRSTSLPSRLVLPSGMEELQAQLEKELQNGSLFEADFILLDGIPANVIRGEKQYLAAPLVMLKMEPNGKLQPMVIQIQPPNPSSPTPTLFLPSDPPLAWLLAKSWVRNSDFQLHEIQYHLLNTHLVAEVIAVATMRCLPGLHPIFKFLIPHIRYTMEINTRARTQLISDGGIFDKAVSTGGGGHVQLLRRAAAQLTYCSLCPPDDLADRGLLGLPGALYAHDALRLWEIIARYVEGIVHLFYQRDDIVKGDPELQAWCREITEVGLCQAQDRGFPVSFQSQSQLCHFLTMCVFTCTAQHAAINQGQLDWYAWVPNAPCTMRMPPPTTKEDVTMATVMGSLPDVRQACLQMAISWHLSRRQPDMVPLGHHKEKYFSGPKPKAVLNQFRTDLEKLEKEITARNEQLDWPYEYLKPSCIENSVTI
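Purified human 12hLO (150 nM final) in 25 mM Hepes, 0.01% Triton X-100, pH 7.0 was preincubated 15 min at room temperature with compound. Then 40 uM arachidonic acid was added, 30 min. Hydroperoxide was read by Fe-XO absorbance ratio 573/405 nm.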
SW480 rereplic – DNA re-replication induction in SW480 cells. SW480 DNA re-replication, Hoechst DNA content imaging, 48 h. Potency, µM (highest dose often 46.1 µM), hits mostly activators. actives 1.8% (n = 340,000). AID 624297; also: nearly all actives have a fitted effect of over 55% in size
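SW480 cells exposed to compounds for 48 hr at 37 C, 5% CO2, then Hoechst-stained 40 min. Nuclear DNA content imaged by fluorescence scanning (405 nm excitation, 500-530 nm emission); re-replication scored as increased high-intensity nuclei.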
KB-V1 cytotox – kills drug-selected multidrug resistant KB-V1 cells; KB-V1 MDR cells viability, CellTiter-Glo, 72 h; Potency, µM (top dose mostly 46.1 µM), usual class: cytotoxic; actives 3.4% (n = 400,000); also: nearly all actives have a fitted effect of over 60% in size
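Readout: CellTiter-Glo luminescence, 10 min after addition. Cells: KB-V1 MDR subline, 72 h at 37 degrees C with compound. Analysis: corrected, normalized data fitted to concentration-effect curves.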
KB-3-1 cytotox – kills parental KB-3-1 adenocarcinoma cells | Potency, µM (titrated, usually from 46.1 µM), hits mostly cytotoxic | AID 1347075 | actives 1.4% (n = 400,000) | KB-3-1 viability, CellTiter-Glo ATP luminescence, 72 h; also: nearly all actives have a fitted effect of over 60% in size
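Using CellTiter-Glo luminescence, growth of non-resistant KB-3-1 adenocarcinoma cells is assessed 72 h after pin-tool compound addition at 37 °C. Normalized responses across the concentration series yield fitted curves.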
A number is an active result; – = inactive; ? = inconclusive; · = not tested or not shown; [ ] = remark or other dose. Shown are actives, neighbours in structure and some others; about 5.8% of the full set was active somewhere. Unless noted, calls follow the shape of the dose curve; as a rule, active = well fitted curve in the direction sought with a large enough effect; inconclusive = small, poorly fitted or top-dose-only effect, or another doubt; inactive = no such curve, though single readings can be large; an effect the other way counts as inactive or inconclusive.

SMILES	MCF10A rereplic	PINK1 expr mod	12-LOX inh	SW480 rereplic	KB-V1 cytotox	KB-3-1 cytotox
O=C(NCc1ccccc1)c1ccccc1Nc1ccccc1	·	·	–	·	·	·
Cc1ccc(N(CCC(=O)NCC2CCCO2)S(=O)(=O)c2ccccc2)cc1 (centres undefined)	·	·	–	·	·	·
Brc1ccc(-c2noc(C34CC5CC(CC(C5)C3)C4)n2)cc1	·	·	–	·	·	·
CSc1nnc(C)c(/C=C/Nc2ccc(F)cc2F)n1	18µM	–	35µM	–	?	–
Cc1cc(C(=O)CSc2cccc[n+]2[O-])c(C)n1-c1ccc(OC(F)F)cc1	–	–	–	–	–	–
CC(C)(C)c1nc(-c2ccccc2)nc2c1OCCC2	25.9µM	–	–	–	?	–
Cc1cccc(C)c1NC(=O)CSc1nc2ccccc2c(=O)[nH]1	–	–	–	–	16.4µM	–
CCn1c(CNC(=O)COc2ccc(C(C)C)cc2)nnc1SCC(=O)NC1CCCCC1C (centres undefined)	–	–	–	–	?	–
OCCOc1ccc(CN(CCN2CCCCC2)CC2CCCN(C3CCCC3)C2)cc1 (centres undefined)	·	·	–	·	·	·
C/C(=N\NC(=O)C(=O)Nc1ccc(C)c(Cl)c1)c1ccncc1	–	–	–	–	–	–
COC(=O)c1c(NC(=O)c2nc3nc(C)cc(C(F)F)n3n2)sc2c1CCCC2	·	·	–	·	·	·
CCCn1nc(NC(=O)c2ccco2)c2cc3ccccc3nc21	16µM	–	–	18µM	?	?
COc1ccccc1N1CCN(C(=O)c2sc3nc(C)nc(N4CCN(c5ccccn5)CC4)c3c2C)CC1	?	–	?	–	?	?
CCc1ccc(C2CC(=O)N3CN(c4ccccc4)CSC3=C2C#N)cc1 (centres undefined)	–	–	?	–	–	–
COC(=O)Nc1c(C)cccc1C(C)C	·	·	–	·	·	·
CCN(CC)CCCN1CC(O)=C(c2nc3ccccc3s2)C1=N	–	–	–	–	–	–
Cn1nc([N+](=O)[O-])nc1S(C)(=O)=O	5.8µM	–	–	9.2µM	?	?
CCCn1nc(C(=O)OC(C)C(=O)NCc2ccc(F)cc2)c2ccccc2c1=O (centres undefined)	·	·	–	·	·	·
Cc1c(Cl)ccc2c1NC(=O)C21NC(CCC(N)=O)[C@H]2C(=O)N(c3ccc(Cl)cc3)C(=O)[C@H]21 (some centres undefined)	–	–	?	–	–	–
COc1ccc(C(=O)N(Cc2ccccc2)Cc2cc3cc4c(cc3[nH]c2=O)OCCO4)cc1	?	–	–	?	11.2µM	8.91µM
COC(=O)c1cc(C(=O)OCCCC(=O)c2ccc(F)cc2)cc([N+](=O)[O-])c1	·	·	–	·	·	·
CN(/C=C/C(=O)/C=C/N(C)c1ccccc1)c1ccccc1	·	·	16µM	·	·	·
C=C1c2ccccc2O[C@H](C(=O)OCC)[C@@H]1C1CCCCC1	?	?	20µM	–	–	–
Cc1ccc(-c2cc(-c3ccc4c(c3)OCO4)c(C#N)c(N)n2)o1	21µM	–	?	21µM	–	–
O=C(CCNc1ccc(F)cc1)c1cccc([N+](=O)[O-])c1	?	?	–	?	–	–
SMILES	MCF10A rereplic	PINK1 expr mod	12-LOX inh	SW480 rereplic	KB-V1 cytotox	KB-3-1 cytotox
N#CC1(NC(=O)CSc2c(Cl)cccc2Cl)CCCCC1	·	·	14µM	·	·	·
COCCn1c(SCC(=O)Nc2ccc(S(N)(=O)=O)cc2)nc2ccccc21	?	–	–	–[9.22 µM]	–	–
COc1ccc(C(=O)CSc2nnc(CNc3ccc(C)cc3C)n2Cc2ccco2)cc1	–	–	–	–	3.7µM	?
Cc1nc2nc(C)c(CCC(=O)N3CCc4ccccc43)c(C)n2n1	–	–	–	–	21µM	–
CCc1ccc(NCc2cc(=O)n3[nH]c(-c4ccccc4)nc3n2)cc1	·	·	8.91µM	·	·	·
COc1cccc(C(NC(=O)c2ccccc2F)NC(=O)c2ccccc2F)c1	–	–	–	–	–	–
N#CCC(=O)Nc1ccc(C(=O)OC(C(=O)Nc2cc(C(F)(F)F)ccc2Cl)c2ccccc2)cc1 (centres undefined)	?	–	–	?	15µM	?
Cc1ccc(OCCCOc2ccccc2/C=N/NC(=O)c2cccc(Cl)c2)c(C)c1	·	·	–	·	·	·

Compound activity from PubChem BioAssay.
